Results published in PubChem BioAssay (NCI).
The panel holds about 79,000 compounds, 15% with a hit somewhere; the sample as a whole holds those more often. Calls of active or inactive are those of the source. Rule as the data show it: active = growth inhibition above about 70%; inactive = the rest.

Tests used:
[1] = NCI Yeast Anticancer Drug Screen. Data for the rad52 strain (AID 147);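 also: 0% = growth of vehicle-treated control cultures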; details: S. cerevisiae rad52 mutant growth inhibition, active compounds read high
Method in brief: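 Screen used a yeast mutant impaired in DNA repair. After compound exposure, growth was measured. Values reflect inhibition compared with vehicle-treated cells.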

[2] = NCI Yeast Anticancer Drug Screen. Data for the wt1 strain (AID 149);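 also: 0% = growth of vehicle-treated wt1 cultures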; details: S. cerevisiae wt1 strain (SPY 50644) growth inhibition, active compounds read high
Method in brief: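 wt1 strain grown with compound or vehicle; inhibition taken from the growth difference.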

[3] = NCI Yeast Anticancer Drug Screen. Data for the rad50EPP+ strain (AID 151);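 also: 0% = growth of vehicle-treated control cultures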; details: S. cerevisiae rad50 mutant strain, active compounds read high
Method in brief: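 Exposing the rad50EPP+ strain to each compound, growth was compared with vehicle-only cultures to give inhibition.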

[4] = NCI Yeast Anticancer Drug Screen. Data for the mgt1 strain (AID 153); details: S. cerevisiae mgt1 mutant growth inhibition, active compounds read high
Method in brief: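 Genetically defined yeast (mgt1) treated with compound; inhibition of growth expressed against vehicle-treated controls.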

[5] = NCI Yeast Anticancer Drug Screen. Data for the rad50 strain (AID 155);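 also: 0% = growth of vehicle-only cultures of the same strain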; details: S. cerevisiae rad50 strain growth inhibition, active compounds read high
Method in brief: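 DNA repair mutant yeast, compound exposure, growth read-out; inhibition is taken relative to vehicle.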

[6] = NCI Yeast Anticancer Drug Screen. Data for the mec2-1 strain (AID 157); details: S. cerevisiae mec2-1 strain, active compounds read high
Method in brief: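 Readout is yeast growth inhibition, normalised to vehicle-treated controls, in the mec2-1 strain exposed to compound.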

[7] = NCI Yeast Anticancer Drug Screen. Data for the rad14 strain (AID 159);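 also: 0% = growth of vehicle-treated control cultures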; details: S. cerevisiae rad14 strain growth inhibition, active compounds read high
Method in brief: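 DNA repair-defective yeast, compound-exposed; % growth inhibition derived by comparison with vehicle-treated controls.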

[8] = NCI Yeast Anticancer Drug Screen. Data for the sgs1 mgt1 strain (AID 161);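 also: 0% = growth of cultures given vehicle only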; details: S. cerevisiae sgs1 mgt1 strain, active compounds read high
Method in brief: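 Growth of a repair-deficient yeast mutant was monitored after compound treatment and expressed as inhibition relative to vehicle-treated cultures.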

[9] = NCI Yeast Anticancer Drug Screen. Data for the CLN2oe strain (AID 163);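 also: 0% = growth of vehicle-only control cultures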; details: S. cerevisiae CLN2oe strain, active compounds read high
Method in brief: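 Values reflect how much compound exposure reduced yeast growth, referenced to vehicle-exposed cells. Assay organism is a strain with a defined genetic change affecting cell-cycle control.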

[10] = NCI Yeast Anticancer Drug Screen. Data for the cln2 rad14 strain (AID 165);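 also: 0% = growth equal to vehicle treated cultures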; details: S. cerevisiae cln2 rad14 strain, active compounds read high
Method in brief: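 Relative to vehicle controls, growth inhibition of compound-treated cln2 rad14 yeast was recorded.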

[11] = NCI Yeast Anticancer Drug Screen. Data for the bub3 strain (AID 167); details: S. cerevisiae bub3 mutant strain, active compounds read high
Method in brief: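 In this screen, a yeast mutant lacking normal mitotic checkpoint function is challenged with compound. Relative growth versus vehicle gives the inhibition value.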

[12] = NCI Yeast Anticancer Drug Screen. Data for the mlh1 strain (AID 171);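 also: 0% = growth of vehicle-treated control cultures of the same strain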; details: S. cerevisiae mlh1 strain growth inhibition, active compounds read high
Method in brief: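 Steps: expose the defined-mutant yeast strain to compound; expose a parallel culture to vehicle; measure growth; express compound effect as inhibition relative to the vehicle culture.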

[13] = NCI Yeast Anticancer Drug Screen. Data for the sgs1 strain (AID 173);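 also: 0% = growth of vehicle-only control cultures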; details: S. cerevisiae sgs1 mutant, active compounds read high
Method in brief: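 Treat defined-mutant yeast with compound; measure growth; calculate inhibition relative to vehicle-treated cells.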

[14] = NCI Yeast Anticancer Drug Screen. Data for the mlh1 rad18 strain (AID 175); details: S. cerevisiae mlh1 rad18 strain growth inhibition, active compounds read high
Method in brief: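 Test agents were incubated with a yeast strain of defined genotype (DNA damage repair defect). Inhibition of growth was derived by comparison with vehicle-exposed cultures.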

[15] = NCI Yeast Anticancer Drug Screen. Data for the rad18 strain (AID 177); details: S. cerevisiae rad18 mutant growth inhibition, active compounds read high
Method in brief: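 A genetically defined yeast mutant impaired in DNA damage repair was treated with test compounds, then its growth was measured against cultures receiving vehicle alone.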

[16] = NCI Yeast Anticancer Drug Screen. Data for the wt2 strain (AID 169);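 also: 0% = growth of vehicle-treated yeast cultures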; details: S. cerevisiae wt2 strain growth inhibition, active compounds read high
Method in brief: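 Values express reduction in yeast growth under compound treatment, referenced to vehicle-treated cells.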

[17] = at 5.0 µM (retest, dose inferred, filed as 0.5)
[18] = at 50.0 µM (retest, dose inferred, filed as 5.0)

Measured: growth inhibition

NC1=NCC(c2ccc(Cl)cc2)O1 (stereo unspecified)
inactive: [1]; at 1.2 µM -4% | [1]; at 3.7 µM -2% | [1]; at 11.0 µM -5% | [1]; at 33.0 µM -8% | [1]; at 100.0 µM 47% | [2]; at 1.2 µM -5% | [2]; at 3.7 µM -4% | [2]; at 11.0 µM -7% | [2]; at 33.0 µM -5% | [2]; at 100.0 µM 3% | [3]; at 1.2 µM -2% | [3]; at 3.7 µM 0% | [3]; at 11.0 µM 0% | [3]; at 33.0 µM 4% | [3]; at 100.0 µM 4% | [4]; at 1.2 µM -3% | [4]; at 3.7 µM -4% | [4]; at 11.0 µM -2% | [4]; at 33.0 µM 5% | [4]; at 100.0 µM 50% | [5]; at 1.2 µM -1% | [5]; at 3.7 µM -4% | [5]; [17] -151% | [5]; at 11.0 µM 7% | [5]; at 33.0 µM 11% | [5]; [18] 17% | [5]; at 50.0 µM 57.8% | [5]; at 100.0 µM 49% | [6]; at 1.2 µM 1% | [6]; at 3.7 µM -1% | [6]; [17] -51% | [6]; at 11.0 µM 3% | [6]; at 33.0 µM 1% | [6]; [18] 10% | [6]; at 50.0 µM 13.3% | [6]; at 100.0 µM 44% | [7]; at 1.2 µM -2% | [7]; at 3.7 µM -3% | [7]; at 11.0 µM -1% | [7]; at 33.0 µM 2% | [7]; at 100.0 µM 52% | [8]; [17] -62% | [8]; [18] 17% | [8]; at 50.0 µM 50.2% | [9]; at 1.2 µM -2% | [9]; at 3.7 µM -2% | [9]; at 11.0 µM 3% | [9]; at 33.0 µM 1% | [9]; at 100.0 µM 50% | [10]; [17] -64% | [10]; [18] 7% | [10]; at 50.0 µM 31.1% | [11]; at 1.2 µM -11% | [11]; at 3.7 µM -9% | [11]; [17] -76% | [11]; at 11.0 µM -4% | [11]; at 33.0 µM -6% | [11]; [18] 27% | [11]; at 50.0 µM 39.4% | [11]; at 100.0 µM 49% | [12]; at 1.2 µM 7% | [12]; at 3.7 µM -5% | [12]; at 11.0 µM -5% | [12]; at 33.0 µM -4% | [12]; at 100.0 µM 47% | [13]; at 1.2 µM 0% | [13]; at 3.7 µM -1% | [13]; at 11.0 µM -2% | [13]; at 33.0 µM -2% | [13]; at 100.0 µM 48% | [14]; [17] -135% | [14]; at 50.0 µM 50.4% | [15]; at 1.2 µM -4% | [15]; at 3.7 µM -3% | [15]; at 11.0 µM -3% | [15]; at 33.0 µM -3% | [15]; at 100.0 µM 48%
active: [14]; [18] 81%

COC(=O)C1c2cc3c(c(O)c2C(O)CC1(C)O)C(=O)c1c(O)cc2c(c1C3=O)OC1OC2(C)C(O)C(N(C)C)C1O (stereo unspecified)
active: [1]; at 33.0 µM 85% | [1]; at 100.0 µM 93% | [2]; at 100.0 µM 75% | [4]; at 100.0 µM 95% | [5]; at 11.0 µM 86% | [5]; at 33.0 µM 94% | [5]; at 50.0 µM 98% | [5]; at 100.0 µM 93% | [6]; at 33.0 µM 96% | [6]; [18] 92% | [6]; at 50.0 µM 95.3% | [6]; at 100.0 µM 94% | [7]; at 11.0 µM 79% | [7]; at 33.0 µM 97% | [7]; at 100.0 µM 92% | [8]; at 50.0 µM 98% | [9]; at 33.0 µM 73% | [9]; at 100.0 µM 89% | [10]; [18] 85% | [10]; at 50.0 µM 78.2% | [11]; at 33.0 µM 95% | [11]; [18] 97% | [11]; at 50.0 µM 90.9% | [11]; at 100.0 µM 93% | [16]; at 33.0 µM 80% | [16]; at 100.0 µM 93% | [12]; at 11.0 µM 70% | [12]; at 33.0 µM 96% | [12]; at 100.0 µM 94% | [13]; at 33.0 µM 71% | [13]; at 100.0 µM 87% | [14]; [18] 98% | [14]; at 50.0 µM 95.2% | [15]; at 11.0 µM 75% | [15]; at 33.0 µM 94% | [15]; at 100.0 µM 91%
inactive: [1]; at 1.2 µM 0% | [1]; at 3.7 µM 16% | [1]; at 11.0 µM 50% | [2]; at 1.2 µM 2% | [2]; at 3.7 µM 1% | [2]; at 11.0 µM 17% | [2]; at 33.0 µM 34% | [3]; at 1.2 µM -1% | [3]; at 3.7 µM 18% | [3]; at 11.0 µM 39% | [3]; at 33.0 µM 61% | [3]; at 100.0 µM 65% | [4]; at 1.2 µM -7% | [4]; at 3.7 µM 9% | [4]; at 11.0 µM 14% | [4]; at 33.0 µM 52% | [5]; at 1.2 µM 1% | [5]; at 3.7 µM 37% | [5]; [17] 24% | [5]; [18] 64% | [6]; at 1.2 µM -3% | [6]; at 3.7 µM 3% | [6]; [17] 12% | [6]; at 11.0 µM 37% | [7]; at 1.2 µM 0% | [7]; at 3.7 µM 16% | [8]; [17] -3% | [8]; [18] 15% | [9]; at 1.2 µM -7% | [9]; at 3.7 µM 1% | [9]; at 11.0 µM 31% | [10]; [17] 27% | [11]; at 1.2 µM -4% | [11]; at 3.7 µM 3% | [11]; [17] -26% | [11]; at 11.0 µM 55% | [16]; at 1.2 µM 0% | [16]; at 3.7 µM 5% | [16]; at 11.0 µM 28% | [12]; at 1.2 µM -4% | [12]; at 3.7 µM 18% | [13]; at 1.2 µM -1% | [13]; at 3.7 µM 9% | [13]; at 11.0 µM 40% | [14]; [17] 9% | [15]; at 1.2 µM 1% | [15]; at 3.7 µM 13%
